Compounds without any hit were thinned out: in the full panel of roughly 79,000, 15% have a hit. No stated cut-off is given here; in the data, active means growth inhibition above about 70%; inactive means the rest.
Columns and labels:
[1] = NCI Yeast Anticancer Drug Screen. Data for the rad50 strain (AID 155);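 further: 0% = growth of vehicle-only cultures of the same strain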; settings: S. cerevisiae rad50 strain growth inhibition; at 50.0 µM; stronger effect = higher value
Summary of the method: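 Vehicle-treated cultures provide the reference for the growth inhibition reported for compound-exposed, repair-deficient yeast.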

[2] = NCI Yeast Anticancer Drug Screen. Data for the mec2-1 strain (AID 157); settings: S. cerevisiae mec2-1 strain, at 50.0 µM, stronger effect = higher value
Summary of the method: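 Using mec2-1 yeast: add compound, measure growth, express inhibition versus vehicle-treated cultures.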

[3] = NCI Yeast Anticancer Drug Screen. Data for the mlh1 rad18 strain (AID 175); settings: S. cerevisiae mlh1 rad18 strain growth inhibition; at 50.0 µM; stronger effect = higher value
Summary of the method: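 Steps: expose repair-defective yeast to compound; measure growth; express inhibition against vehicle-treated controls.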

Measured: growth inhibition

Nc1ccccc1SC1CC(=O)N(c2ccccc2Cl)C1=O (configuration not stated)
inactive: [1] -18.4% | [2] -33.1% | [3] -6.5%

COc1cc(/C=C2/SC(=S)NC2=O)cc(OC)c1OC
inactive: [1] 16.8% | [2] -1.4% | [3] 19.4%

Cc1c(Cl)cccc1N1C(=O)CC(Sc2ccccc2N)C1=O (configuration not stated)
inactive: [1] 1.05% | [2] -13.9% | [3] 3%

CC(O)Cn1cnc2c1c(=O)n(C)c(=O)n2C (configuration not stated)
inactive: [1] -40.1% | [2] -42.8% | [3] -30.1%

COc1ccc(/C=N\NC(=O)OC(C)(C)C)c(OC)c1OC
inactive: [1] -23.8% | [2] -33.4% | [3] -24.4%

Cc1cccc(C2NC(=O)c3ccccc3N2)c1 (configuration not stated)
inactive: [1] 9.35% | [2] -15.8% | [3] 10.5%

O=C(O)c1ccccc1C(=O)NNC(=O)c1ccccc1C(=O)O
inactive: [1] 4.65% | [2] -5.3% | [3] -13.6%

N#C/C(=C/c1ccc(O)c(O)c1)C(N)=O
inactive: [1] 23.6% | [2] -4.15% | [3] 17.1%

C#Cc1c(-c2c[nH]c3ccccc23)ccc[n+]1C
inactive: [1] -12.5% | [2] -36.1% | [3] -24.4%

— PubChem BioAssay (NCI)
